Tb PGK inh – inhibitors of T. brucei phosphoglycerate kinase; PGK/GAPDH coupled, Kinase-Glo luminescence, 60 min; P07378; 0.043% of 380,000 active; Potency, µM (top dose mostly 57.5 µM), most hits filed as inhibitors; also: nearly all actives have a fitted effect of over 60% in size
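Recombinant glycosomal PGK reaction used 1,3-bisphosphoglycerate generated in-well by GAPDH (100nM final) in 100mM TEA pH 7.6, 5mM MgCl2, 0.01% Tween-20. After 60 minutes at room temperature, ATP was read by Kinase-Glo Plus luminescence end-point.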
RECQ1 inh – inhibitors of human RECQ1 DNA helicase; P46063; RECQ1 DNA unwinding, red fluorescence kinetic read; Potency, µM (titrated, usually from 57.3 µM), hits mostly inhibitors; 0.54% of 240,000 active; also: nearly all actives have a fitted effect of over 30% in size
Target sequence (P46063 whole entry, looked up): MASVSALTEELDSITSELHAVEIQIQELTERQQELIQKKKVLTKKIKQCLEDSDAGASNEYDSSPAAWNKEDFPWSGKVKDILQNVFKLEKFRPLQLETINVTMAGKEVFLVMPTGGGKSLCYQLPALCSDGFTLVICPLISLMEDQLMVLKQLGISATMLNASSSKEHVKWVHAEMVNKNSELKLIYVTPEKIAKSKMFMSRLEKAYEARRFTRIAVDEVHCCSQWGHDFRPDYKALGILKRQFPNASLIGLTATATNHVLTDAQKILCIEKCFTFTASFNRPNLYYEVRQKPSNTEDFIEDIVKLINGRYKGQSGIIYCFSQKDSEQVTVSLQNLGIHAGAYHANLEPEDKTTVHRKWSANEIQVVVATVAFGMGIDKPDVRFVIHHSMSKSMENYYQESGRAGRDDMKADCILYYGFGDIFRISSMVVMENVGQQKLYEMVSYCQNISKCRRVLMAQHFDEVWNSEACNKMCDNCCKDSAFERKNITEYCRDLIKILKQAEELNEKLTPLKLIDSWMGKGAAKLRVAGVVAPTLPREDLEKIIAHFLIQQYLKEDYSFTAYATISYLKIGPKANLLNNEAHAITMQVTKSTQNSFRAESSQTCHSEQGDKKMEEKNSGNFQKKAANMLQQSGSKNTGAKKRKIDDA
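50 nM RECQ1T1 preincubated 15 min with compound in Tris pH 8.0 buffer with MgCl2, DTT, Tween-20 and 2.5 ug/ml poly(dI-dC); started with 200 nM TAMRA/BHQ-2 forked duplex and 2 mM ATP. Unwinding read as fluorescence (525/598 nm), two reads 2 h apart.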
GLS inh – glutaminase GLS (human) inhibition; 0.21% of 410,000 active; GLS enzymatic activity, qHTS titration; Potency, µM (top dose mostly 45.5 µM), usual class: inhibitors; AID 624170
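hKGA; 45 mM KH2PO4 pH 8.2 + 0.02% Tween-20; cpd via pin tool; 1 mM Gln soln; GluOx/HRP/Amplex Red; RT 30 min; fluor. t0 & final.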
FEN1 inh – inhibitors of human flap endonuclease 1; P39748; Recombinant FEN1 flap cleavage, fluorescence, 15 min; Potency, µM (top dose mostly 114 µM), actives largely listed as inhibitors; 0.35% of 390,000 active; also: nearly all actives have a fitted effect of over 65% in size
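Quantitative HTS format: each compound was titrated, incubated with 10 nM nuclease for 15 min at room temperature, then challenged with flap substrate at 50 nM final. Signal change over 15 min gave concentration–effect curves.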
BLM inh – inhibitors of human Bloom syndrome helicase BLM | recombinant BLM DNA unwinding, fluorescence dequenching | Potency, µM (highest dose often 56.1 µM), most hits filed as inhibitors | P54132 | 0.2% of 350,000 active | AID 2528; also: nearly all actives have a fitted effect of over 35% in size
APE1 inh – inhibitors of human APE1 endonuclease; P27695; recombinant APE1, TAMRA/BHQ-2 abasic DNA cleavage fluorescence; Potency, µM (titrated, usually from 65.8 µM), hits mostly inhibitors; 0.35% of 350,000 active; AID 2517; also: nearly all actives have a fitted effect of over 55% in size
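Endonuclease cleavage of a quenched abasic-site DNA duplex (50 nM) by APE1 (0.75 nM) was tracked by TAMRA dequenching. Compounds were preincubated with enzyme 15 min at room temperature; data normalized to buffer-only and DMSO wells plus NSC13755 control.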
Numbers stand for hits; – = inactive; ? = inconclusive; · = no result given; ! = not active in a repeat; [ ] = another dose, or the depositor's remark. Hits are enriched below; roughly 0.86% of the tested compounds scored in any of these assays. Calls follow the shape of the dose curve; as a rule, active = well fitted curve in the direction sought with a large enough effect; inconclusive = small, poorly fitted or top-dose-only effect, or another doubt; inactive = no such curve, though single readings can be large; an effect the other way counts as inactive or inconclusive.

SMILES | Tb PGK inh | RECQ1 inh | GLS inh | FEN1 inh | BLM inh | APE1 inh
Cc1c2cc(O)c(=O)cc-2oc2cc(O)c(O)cc12 | ? | 10µM | ? | ? | 14µM | 0.79µM
CCOC(=O)CSC1=Nc2ccccc2C2=NC(CC(=O)NCc3ccc(OC)cc3)C(=O)N12 (stereo unspecified) | – | – | 2.24µM | – | – | –
COc1ccccc1/C=C1\SC(=S)N(C(C(=O)O)c2ccccc2)C1=O (stereo unspecified) | – | – | – | – | – | –
O=C(C[n+]1cccc(Br)c1)c1cc(Cl)ccc1Cl | · | · | · | – | · | ·
CCCC[n+]1c(/C=C/c2c(OC)cc(OC)cc2OC)ccc2ccccc21 | · | · | · | 20µM | · | ·
C=CC1=C(C)C2=NC1=CC1=NC(=CC3=NC(=CC4=NC(=C2)C(C)=C4CCC(=O)O)C(CCC(=O)O)=C3C)C(C=C)=C1C.[Zn] | · | 12.6µM | · | · | 35.5µM | 4.47µM
COc1ccc(NC(=O)CSc2nc(-c3cccs3)cc(C(F)(F)F)n2)cc1OC | – | · | – | – | – | ·
C=CCOC(=O)C1=C(C)N=c2s/c(=C3\C(=O)N(CC(=O)O)c4ccccc43)c(=O)n2C1c1ccc(OC)cc1 (stereo unspecified) | – | – | 22.4µM | – | – | –
Clc1ccc2nc(-c3ccccc3)[nH]c2c1 | · | – | · | · | – | ?
O=C(NCc1ccc(F)cc1)C(=O)NCC(c1ccco1)S(=O)(=O)c1cccs1 (stereo unspecified) | – | · | – | – | – | ·
O=C(O)C1=C(C(=O)O)C2C=CC1C2 | 11µM | · | – | – | · | ·
C=Nc1ccc(/C=C/c2ccnc3ccccc23)cc1 | · | · | · | – | · | ·
COc1cc(OC)cc(C(=O)NCc2ccc3c(c2)cc(C)n3C)c1 | – | ? | – | – | – | –
NCc1ccccc1CC(=O)N[C@@H]1C(=O)N2C(C(=O)O)=C(CSc3nnnn3CC(=O)O)CS[C@H]12 | · | · | · | · | · | –
COc1ccc(-[n+]2c(C)cc(/C=C3\Sc4ccccc4N3C)cc2C)cc1 | – | – | – | 22.4µM | – | –
CC(C)c1ccc(C(=O)C[N+]2(C)CCOCC2)cc1 | · | · | · | – | · | ·
COc1ccc(Cl)cc1NC(=O)CN(C)CC(=O)Nc1ccccc1-c1ccccc1 | – | – | – | – | – | ?
CN(C)c1cc2c3ccccc3n(C)c2cc1N | – | · | 11.2µM | – | · | ·
O=C(CCN1CCN(c2ccccc2)CC1)N/N=C/c1ccc(O)c(O)c1O | – | – | ? | 28µM | 11µM | –
Cc1cc(C)c(S(=O)(=O)c2ccccc2Cl)c(Cl)n1 | · | – | · | · | – | –
O=C1c2ccccc2C(=O)N1c1nc(-c2ccc(F)cc2)cs1 | · | · | · | – | · | ·
COc1cc(C)c2ccccc2n1 | · | · | · | – | · | ·
CCc1cc2c(nc1CC)CCN(CC/C(C)=N/OC[C@@H](O)COCc1ccco1)C2 | · | –[11.5 µM] | · | · | –[12.4 µM] | –[12.4 µM]
CC(=O)Oc1ccc2nonc2c1OC(C)=O | · | · | · | 10µM | · | ·
CC(C)CCNC(=O)c1ccc2nc(Cc3ccccc3)oc2c1 | – | · | – | – | – | ·
SMILES | Tb PGK inh | RECQ1 inh | GLS inh | FEN1 inh | BLM inh | APE1 inh
CCOc1ccc(C2C(C(=O)Nc3ccccc3)=C(C)N=c3s/c(=C/c4cccc(OCC(=O)O)c4)c(=O)n32)cc1 (stereo unspecified) | – | – | – | – | ? | –
CC(=O)Nc1cc(OC(C)=O)c2nonc2c1OC(C)=O | – | 5.01µM | – | – | 1.58µM | ?
CC(=O)Nc1cc(=O)c2cccnc2[nH]1 | – | · | 15.8µM | ? | · | ·
CCc1ccccc1NC(=O)CSc1nc2n[nH]c(C)c2c(=N)n1-c1ccc(OC)cc1 | – | – | 11.2µM | – | – | –
COc1ccc(Cl)cc1Nc1nnc(-c2ccncc2)s1 | – | · | – | – | – | 8.4µM
O=C(Nc1ccc2oc(-c3ccccc3F)nc2c1)c1ccc([N+](=O)[O-])o1 | – | · | – | – | – | 2.67µM
COc1ccc(N2CCCC2)c(NC(=O)c2ccc([N+](=O)[O-])o2)c1 | – | · | 13µM | – | – | –[12.4 µM]
CC(=O)Oc1cccc(C(=O)O)c1OC(C)=O | · | – | – | · | – | –
C=CCn1c(NS(=O)(=O)c2ccccc2)c(S(=O)(=O)c2ccc(C)cc2)c2nc3ccccc3nc21 | – | – | – | – | 4.5µM | –
COc1cccc(-c2coc3cc4oc(=O)c(CCC(=O)O)c(C)c4cc23)c1 | – | · | 12.6µM | ? | – | –
Cc1cc[n+](C2CCCCC2)c2ccccc12 | · | · | · | – | · | ·
CN(C)C(=O)c1ccc(/C=C/c2ccnc3ccccc23)cc1 | · | · | · | – | · | ·
O=c1cc(-c2ccc(O)cc2O)oc2ccccc12 | · | – | · | · | – | –
CN(Cc1ccccc1)S(=O)(=O)c1ccc2[nH]c3c(c2c1)CCCCC3 | – | · | – | ? | – | ·
CN(Cc1ccccc1)c1ccc(/C=C/c2sc3ccccc3[n+]2C)cc1 | · | · | · | 40µM | · | ·
COc1ccc(OCCn2cc(/C=N/NC(=O)c3ccncc3)c3ccccc32)cc1 | – | – | – | – | – | –
CC(C)[C@H](NC(=O)[C@@H](Cc1c[nH]c2ccccc12)NC(=O)[C@H](Cc1ccc(O)cc1)NC(=O)[C@@H](N)CC(=O)O)C(=O)N[C@H](Cc1c[nH]c2ccccc12)C(=O)N[C@H](Cc1c[nH]c2ccccc12)C(=O)N[C@@H](CCCCN)C(N)=O | · | 20µM | · | · | – | –
O=C(O)c1ccc(Cl)c2c1C1C=CCC1C(c1ccccn1)N2 (stereo unspecified) | · | – | · | · | – | 25µM
CC(=O)c1cccc(NC(=O)Cn2c(=O)c(CNc3ccc(C)cc3)cc3cc4c(cc32)OCCO4)c1 | – | · | 10µM | – | – | ·
COc1ccccc1COc1ccc2c(C)c(CCC(=O)O)c(=O)oc2c1C | – | · | – | – | – | –
COC(=O)c1cc(C(=O)OC)cc(-n2c(C)cc(C=O)c2C)c1 | – | – | – | – | – | –
N#C/C(=N\Nc1ccccc1)C(N)=S | – | – | 11.2µM | – | – | –
NC(=O)c1cc[n+](CC2=C(C(=O)[O-])N3C(=O)[C@@H](NC(=O)Cc4cccs4)[C@@H]3SC2)cc1 | · | – | – | · | – | ·
CCC(=O)OCC(=O)[C@@]1(OC(=O)CC)[C@H](C)C[C@H]2[C@@H]3CCC4=CC(=O)C=C[C@]4(C)[C@@]3(F)[C@@H](O)C[C@@]21C | · | · | · | · | · | –
CCOc1ccc(NC(=O)c2nc(S(=O)(=O)Cc3ccc(F)cc3)ncc2Cl)cc1 | · | · | · | – | · | ·
CCn1c(=O)c(-[n+]2ccccc2)c(O)c2ccccc21 | – | – | – | 35µM | – | –
N#CNc1nc(O)cc(=O)[nH]1 | 28.2µM | – | – | ? | – | –
Cc1nc2c(C(=O)NCc3ccccc3)cnn2c(C)c1Cc1ccc(F)cc1 | – | · | 13µM | – | – | ·
